aSyn UTR act: Activators via SNCA 5'UTR binding, MLPCN; 300,000 tested, 7.1% active; alpha-synuclein 5'UTR reporter, activators screen; activity score, % (tested at 7.5 µM), hits read low; in the data active = activity score below about -60%
An asterisk follows results filed as active. The list is a sample of the results.

SMILES	aSyn UTR act
Cc1ccc2nc(-c3cccnc3SCC(=O)N3c4ccccc4CC3C)[nH]c2c1 (stereo not drawn)	-80*
Nc1cc(N)nc(SCC(=O)Nc2ccc(Br)cc2Cl)n1	-79*
CNC[C@@H](CC1CCCCC1)NC[C@H](CC(C)C)NCCc1cccc(C(F)(F)F)c1	122
COc1ccc(Nc2sc(C(=O)Nc3cccc(Cl)c3)c(N)c2C(=O)Nc2ccccc2OC)cc1	-67*
Cc1nc(-c2ccc(C(=O)Nc3ccc(F)cc3)cc2)cs1	-109*
Cn1ccsc1=NC(=O)c1ccc(S(C)(=O)=O)cc1	-62*
CC(O)/C=C/c1ccc2ccccc2n1 (stereo not drawn)	-154*
Nc1nc(CSc2ncccn2)nc(Nc2ccccc2)n1	-148*
COc1cc(C=O)ccc1OCc1ccccc1Br	-202*
COc1c(OC(C)=O)ccc(/C=C/c2ccc3cccc(OCc4ccccc4)c3n2)c1[N+](=O)[O-]	-129*
COc1cc2c(cc1NC(=O)C(C)OC(=O)c1ccc(S(=O)(=O)Nc3ccccc3Cl)cc1)oc1ccccc12 (stereo not drawn)	-116*
Cc1cc(NC(=O)Cc2ccsc2)ccc1Br	-112*
CCCc1nc2c(sc3nc4c(cc32)COC(C)(C)C4)c(=O)n1Cc1ccco1	-65*
Cc1ccsc1/C=N\NC(=O)c1n[nH]c2c1CCC2	69
CC(=O)N1N=C(c2ccc(C)cc2)OC1c1cccnc1 (stereo not drawn)	-75*
CC1CCc2c(sc(NC(=O)c3nc4ncccn4n3)c2C#N)C1 (stereo not drawn)	-148*
CCOC(=O)c1oc2ccccc2c1NC(=O)COc1ccc(F)cc1	61
Clc1ccc(-c2csc(N3CCOCC3)n2)cc1	-140*
O=C(Nc1ccc2nc(C3CC3)n(Cc3ccccc3)c(=O)c2c1)C1CC1	-251*
O=c1ccc2ccc(OCc3ccccc3)cc2o1	-80*
CC1CC1C(=O)Nc1nc(-c2ccccc2)cs1 (stereo not drawn)	-122*
COc1ccc(CCNC(=O)c2ccccc2)cc1	-64*
O=C(Oc1ccc(-c2ccccc2)cc1)N1CCOCC1	-104*
CCN1CCCC1CNC(=O)c1cc(COc2ccc(C)c(C)c2)on1 (stereo not drawn)	-63*
Cc1ccc(NC(=O)c2ccco2)c([N+](=O)[O-])c1	-197*
SMILES	aSyn UTR act
O=c1c2ccccc2ncn1CCCOc1ccccc1[N+](=O)[O-]	-150*
CCCc1nn(C)c(C(=O)Nc2cccc(CC)c2)c1Cl	-84*
COc1ccc(Cl)cc1NC(=O)c1cnc2n(c1=O)CCS2	-78*
Fc1cccc(F)c1-c1nc(-c2ccncc2)no1	-142*
CC(C)C1COC(c2cccc3ccccc23)=N1 (stereo not drawn)	-115*
COCCNC(=O)C(c1cccnc1)N(Cc1ccccc1)C(=O)Cn1nnc2ccccc21 (stereo not drawn)	-65*
CN(C)/C=C1/C(=O)N(c2ccc([N+](=O)[O-])cc2)N=C1c1ccccc1	-115*
c1ccc2c(-c3nc(-c4ccncc4)no3)cccc2c1	-272*
C=CCNC(=O)c1ccc(-c2nc(-c3ccccc3)cs2)cc1	-102*
Cc1ccc(S(=O)(=O)Cc2ccc(C(=O)N3CCN(c4cccc(C)c4C)CC3)o2)cc1	88
Nc1cnc(Nc2ccc(Br)cc2)nc1N	-106*
N#Cc1nc(COc2cccc(Cl)c2)oc1NCc1ccco1	-105*
O=C(Cn1cnc2ccccc21)c1ccc(Cl)cc1	-71*
N#Cc1c(NC(=O)c2ccncc2)sc2c1CCC2	-66*
COc1ccc(CN=C2NN=C(c3ccc(Cl)cc3)CS2)cc1	-103*
O=C(Nc1nc2ccccc2[nH]1)c1ccc(Cl)c(S(=O)(=O)N2CCCC2)c1	-148*
COc1ccc(-c2coc3cc4oc(=O)c5ccccc5c4cc23)cc1F	81
CNC(=S)Nc1cccc(-c2cnc3ccccc3n2)c1	-144*
N#C/C(=C\c1ccc(O)cc1)c1nc2ccccc2o1	-120*
O=C(CSc1nnc(SCc2cccc3ccccc23)s1)N/N=C/c1c[nH]c2ccccc12	-78*
O=C(CSc1ncnc2ccccc12)c1ccc2c(c1)OCCO2	-346*
CC(C)c1ccc(NC(=O)[C@@H]2CCC(=O)N2C2OC(=O)c3ccccc32)cc1 (stereo partly drawn)	-79*
CC(=O)Nc1ccc(-c2csc(NCc3ccccc3)n2)cc1	-75*
CCOC(=O)Cc1csc(NC(=O)c2ccc(Cl)s2)n1	-119*
O=c1[nH]c(-c2ccccn2)nc2ccccc12	-96*
SMILES	aSyn UTR act
CCOC(=O)c1ccc(N/C=C/C(=O)c2ccccc2)cc1	-188*
Cc1ccc2oc(-c3cccc(NC(=S)NC(=O)c4cccs4)c3)nc2c1	-153*
COc1cccc(-c2nc(-c3ccccn3)no2)c1	104
Cc1ccc(-c2nc3ccccc3[nH]2)cn1	-99*
CCOc1ccc(OCc2cccc(C(=O)N3CCCCCC3)c2)cc1	76
Cc1cccc(NC(=O)c2cnc3sccn3c2=O)c1	-74*
CO/N=C/c1ccc(Oc2ccc(C)cc2)nc1	-77*
CN1CCc2c(sc(NC(=O)C3COc4ccccc4O3)c2C(N)=O)C1 (stereo not drawn)	-117*
O=C(O)c1ccc(NNC(=S)Nc2cc(C(F)(F)F)ccc2Cl)cc1	-141*
COc1cccc(OCc2cc(C(=O)NCc3ccccn3)no2)c1	-128*
Cc1ccc2cc3cc(C(=O)NC4CCCCC4)oc3nc2c1	-153*
COCCCNc1nc(N)c([N+](=O)[O-])c(Nc2cc(OC)ccc2OC)n1	55
CC(C)(C)SCCNC(=O)/C=C/c1ccc(F)cc1	-68*
O=C(CNC(=O)c1cccc(F)c1)N/N=C/c1ccc([N+](=O)[O-])s1	-105*
Cc1csc(NC(=O)c2ccc(Cl)cc2[N+](=O)[O-])n1	-92*
COc1ccc(O)c(-c2cc(-c3ccccc3Cl)[nH]n2)c1	-115*
CCOC(=O)Nc1nc(-c2ccccc2)c(C(=O)c2ccccc2)s1	117
S=C(NCc1ccccn1)Nc1ccccc1Cl	-115*
CCn1cnc2sc(C(=O)Oc3ccc(Br)cc3)c(C)c2c1=O	-77*
Oc1ccc(N=Nc2ccc3ccccc3c2)cc1	-73*
CC1CCC(NC(=O)Nc2cccs2)CC1 (stereo not drawn)	-107*
Cc1ccc(C2=N/C(=C/N3CCOCC3)C(=O)O2)cc1	-100*
O=C(CS(=O)(=O)c1ccccc1)c1ccc2c(c1)OCCO2	-132*
Cc1cc(NS(=O)(=O)c2ccc(NC(=O)Nc3ccc4c(c3)OCO4)cc2)no1	-71*
Cn1ccnc1SCC(=O)c1ccc(O)cc1	-65*
SMILES	aSyn UTR act
Cc1nc2cc(-c3ccccc3)nn2c(C)c1CCC(=O)N1CCN(c2ccccc2)CC1	57
O=C(N/N=C/c1ccccn1)c1ccccc1	-90*
Cc1ccc(NC(=O)c2cnccn2)c(Br)c1	-87*
CCCOC(=O)c1ccc(NC(=O)CC(C)(C)C)cc1	-109*
Brc1ccc(-c2nnc(-c3ccccc3)c(N3CCSCC3)n2)cc1	-85*
Cc1ccc(NC(=O)CSC2=C(C#N)C(c3ccco3)CC(=O)N2)cc1 (stereo not drawn)	-148*
O=C(CCN1C(=O)/C(=C/c2ccc(F)cc2)SC1=S)NC1C=CS(=O)(=O)C1 (stereo not drawn)	-73*
CC(=Nc1ccc(Br)cc1)c1sc2ccccc2c1O	-125*
COc1ccc(Nc2ccc(OC)cc2)cc1	-105*
O=C(NN=C1CCCCCC1)c1c[nH]c2ccccc12	-77*
O=C1CCCc2nc(N3CCN(C(=O)c4ccco4)CC3)ncc21	-93*

From PubChem BioAssay
